For 56 molecules, activation results are on record in PubChem BioAssay AID652126 (The Scripps Research Institute Molecular Screening Center, 2013).

“And” between values parts separate entries of the source, which are not always exact repeats. Equal values may be shown once. In all, about 370,000 compounds went through this assay and about 3,700 (1%) were called active.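 How the source made its calls: active means activation above the mean over all tested compounds plus 3 SD (cut at about 0.9% in these data); inactive means the rest.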 The full list was thinned out, with actives kept by preference. Some structures have more than one record in an assay (separate samples or runs), and their calls can disagree.

This experiment deals with Nuclear hormone receptor DAF-12 (Strongyloides stercoralis). Description: ssDAF-12 driven luciferase reporter activation – cell-based, luminescence, HEK293, GRIP1 co-expression, lit1-tk-luc, primary screen (AID 652126).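 Further: 0% = DMSO-only wells and 100% = 3 µM delta7-dafachronic acid wells.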 To be noted: HEK293 ssDAF-12/GRIP1 lit1-tk-luc reporter, at 6.8 µM, stronger effect = higher value, % of 3 µM dafachronic acid response. Background: A reporter such as luciferase makes a cellular process visible.
Consider `OC(COc1ccc2ccccc2c1)CN1CCOCC1` (stereo unspecified), for which the activation is 0.96% (active) and -0.96% (inactive).

For `COCCNS(=O)(=O)c1cc(Br)ccc1OC`, the activation is -1.56% (inactive).

For the molecule `Cc1cccc(NC(=O)c2cccc(C(=O)Nc3cccc(C)c3C)n2)c1C`, the activation is -0.53% (inactive).

Take `Cc1csc(SCC(=O)Nc2sccc2C#N)n1`: the activation is 0.96% (active).

For `Cc1ccccc1CSc1nnc(Cn2c(=O)sc3ccccc32)n1C`, the activation is -1.22% (inactive).

As for `Cc1ccc(-c2nnc(-n3nnc4ccccc43)c3ccccc23)cc1`, the activation was -1.26% (inactive).

Consider `CC(C)(C)OC(=O)NCc1cc(F)ccc1/C=C/S(=O)(=O)NCCc1ccccc1`, for which the activation was -1.87% (inactive).

Consider `NNc1nc2c(Cl)cccc2s1`, for which the activation is -0.81% (inactive).

`CCc1ccc2[nH]c(=O)c(Cc3ccccc3)c(O)c2c1`: the activation is -1.02% (inactive).

Consider `O=C(CSc1nc2ccccc2s1)N=Nc1c(O)[nH]c2ccccc12`, for which the activation is -1.23% (inactive).

For the molecule `COc1ccc(C(=O)O/N=C(\N)c2ccccn2)cc1[N+](=O)[O-]`, the activation was 1.15% (active).

On to `CC(NC(=O)c1ccccc1SCC(=O)N1CCCC1)c1ccccc1` (stereo unspecified), for which the activation is -0.47% (inactive).

Regarding `CCCCNc1cccc2c1S(=O)(=O)N[C@@H](C)CO2`, the activation is -0.23% (inactive).

With `O=C(CN1C(=O)NC2(CCCCC2)C1=O)NCCC1=CCCCC1`, the activation is -1.49% (inactive).

`COCCCNC(=O)C[C@H]1C[C@@]2(C(=O)OC)C(=C[C@H](C(C)(C)C)O[C@@H]2C)N(Cc2ccc(Cl)cc2Cl)C1=O`: the activation was -0.31% (inactive).

For `COc1ccc(/C=C/c2c(-c3cccc(C)c3)oc3ccc(-c4ccc5c(c4)OCO5)cc23)cc1`, the activation is -1.12% (inactive).

As to `CCCc1nc2c3ccccc3ccn2c1Cc1ccccc1C(F)(F)F`, the activation was 1.29% (active).

`C#CCCN([C@H](C(=O)OC)C(C)C)S(=O)(=O)c1ccc(F)cc1Br`: the activation is -1.1% (inactive).

`CC(=O)c1cc(C#N)c(SCC(=O)Nc2nccs2)nc1C`: the activation was -0.91% (inactive).

Consider `Cc1cc(C(F)(F)F)c(C#N)c(SCC(=O)NC2CC2)n1`, for which the activation is -1.36% (inactive).

Take `CCC(=O)Nc1ccc2nn(-c3ccc(F)cc3)nc2c1`: the activation is 1.14% (active).

Take `COc1cccc(-c2cnc(OC(C)(C)C)nc2OC(C)(C)C)c1`: the activation was -1.2% (inactive).

Regarding `COC(=O)[C@H](C(C)C)N(CCc1cn(Cc2ccccc2)nn1)S(=O)(=O)c1ccc(F)cc1Br`, the activation is -1.33% (inactive).

As for `O=S(=O)(c1ccccc1)N1CCC(c2nc3ccccc3o2)CC1`, the activation was -1.57% (inactive).

With `O=C(O)C1C2C=CC(O2)C1C(=O)Nc1ccccn1` (stereo unspecified), the activation is -1.12% (inactive).

As for `CCOC(=O)[C@]12CCCCC/C=C\1N(Cc1ccc(OC)cc1)C(=O)[C@H]2CC(=O)N1CCOCC1`, the activation is -0.98% (inactive).

Take `O=C(NCc1cccs1)C1CCCN(S(=O)(=O)c2ccc([N+](=O)[O-])cc2)C1` (stereo unspecified): the activation was -1.79% (inactive).

Consider `Cc1cc(NC(=O)c2ccco2)c(=O)n(Cc2c(F)cccc2Cl)c1`, for which the activation is -1.23% (inactive).

In the case of `O=C(c1ccccc1)c1cc(-c2ccccn2)c(N2CCOCC2)s1`, the activation was -1.53% (inactive).

`CCOC(=O)C1(Cc2ccccc2)CCN(Cc2cn(C(C)=O)c3ccccc23)CC1`: the activation was 0.62% (inactive).

Consider `CC(C)CNc1cccc2c1S(=O)(=O)N(Cc1cn(Cc3ccc(Cl)cc3)nn1)Cc1ccccc1O2`, for which the activation is -1.25% (inactive).

For `C=C(C)C1CC23C(=O)C4(C(=O)c5ccccc5)C[C@@]5(C)CCC(CC2C1(C)C)(C4=O)C35OC` (stereo partly specified), the activation was -1.03% (inactive).

As to `CCC[C@H]1C(=O)CC[C@@]23CCCN2C(=O)CCC[C@@H]13`, the activation is -0.75% (inactive).

In the case of `Clc1ccc(Nc2nc(-c3cccs3)cs2)nc1`, the activation is 1.83% (active).

As for `CCOC(=O)c1nc(-c2ccc3c(c2)OCO3)[nH]c1C`, the activation was -1.3% (inactive).

Turning to `CCOc1ccc(-n2c(SCC(=O)Nc3cc(C)c(NC(=O)c4ccccc4)cc3OC)nnc2-c2cccc(Cl)c2)cc1`, the activation was -1.5% (inactive).

With `c1ccc(-c2c[nH]c(-c3ccccc3)c2)cc1`, the activation is 0.36% (inactive).

Regarding `Cc1ccc(NC(=O)Nc2cccnc2)cc1`, the activation is 1.08% (active).

`Cc1ccccc1CS(=O)(=O)Cc1ccc(C(=O)Nc2ccc(Cl)cc2)o1`: the activation was -2.4% (inactive).

Turning to `CC/C(O)=C1\C(=O)CC(C)(C)CC1=NCCc1nc2ccccc2[nH]1`, the activation was -1.35% (inactive).

With `CC(=O)Nc1ccc(S(=O)(=O)Nc2nccc(/C=C/c3ccccc3F)n2)cc1`, the activation was -0.24% (inactive).

`O=C(Nc1ccc(Cl)cc1)C1c2cccc[n+]2CC(=O)N1Cc1ccc2c(c1)OCO2` (stereo unspecified): the activation was 2.86% (active).

With `COc1cccc(C(=O)NNS(=O)(=O)c2ccc(F)cc2)c1`, the activation is -1.09% (inactive).

In the case of `Cc1ccccc1C(=O)Nc1ccccc1Sc1ccccc1`, the activation is -1.24% (inactive).

As to `Cc1ccc(CCNC(=O)c2ccc3nc4ccccc4c(=O)n3c2)cc1`, the activation was -1.47% (inactive).

In the case of `CN(C)Cc1cn(-c2ccc(-c3noc4c3C(=O)N(CC(=O)N3CCOCC3)CC4)cc2)nn1`, the activation is -0.67% (inactive).

For the molecule `COC(=O)[C@]12C[C@H](CC(=O)NCCc3ccccc3OC)C(=O)N(Cc3ccco3)C1=C[C@H](C(C)C)O[C@@H]2C1CC1`, the activation is -1.3% (inactive).

Consider `OCCC1CN(Cc2cnc(-c3ccccc3)s2)CCN1CCc1ccccc1` (stereo unspecified), for which the activation is -1.41% (inactive).

Consider `CCCOc1ccc(NC(=O)CC2C(=O)N(C)C(=S)N2Cc2ccc3c(c2)OCO3)cc1` (stereo unspecified), for which the activation is -1.45% (inactive).

Consider `COc1ccc(-c2cc(C(=O)NC(Cc3c[nH]c4ccccc34)C(=O)O)c(C)o2)cc1OC` (stereo unspecified), for which the activation was 0.94% (active).

As for `O=C(CNS(=O)(=O)c1ccccc1F)N1CCN(c2ccccn2)CC1`, the activation was -1.72% (inactive).

Consider `CCOc1ccc(NC(=O)c2ccc(NC(=O)CN3C(=O)C(=O)N(CC(C)C)C3=O)cc2)cc1`, for which the activation was -0.14% (inactive).

On to `N#C/C(=C/c1ccc(Cl)cc1)NC(=O)c1ccccc1`, for which the activation is -1.06% (inactive).

Take `c1ccc(-c2csc(N3CCc4ccccc4C3)n2)cc1`: the activation is 0.8% (inactive).

In the case of `CCS(=O)(=O)c1cc([N+](=O)[O-])c(Sc2ccccc2N)s1`, the activation was 0.94% (active).

Consider `O=C(c1cc(-c2ccc(O)cc2)on1)N1CCOCC1`, for which the activation is 1.22% (active).
